For assay [1], the target named is Cell division control protein 42 homolog (Homo sapiens) (UniProt P60953). Put plainly: activated mutant Cdc42 GTP-binding inhibitors, dose response, biochemical, multiplex bead flow cytometry, Bodipy-FL-GTP (AID 1333;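 active = fitted half-maximal concentration within the tested dose range, moderate curve steepness, a statistically real signal drop, and little compound fluorescence or tag-binding interference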). On the technique in general: Flow cytometry measures light scatter and fluorescence of single cells or particles in a stream.
Chain of Cell division control protein 42 homolog (Homo sapiens) (P60953 whole entry, looked up): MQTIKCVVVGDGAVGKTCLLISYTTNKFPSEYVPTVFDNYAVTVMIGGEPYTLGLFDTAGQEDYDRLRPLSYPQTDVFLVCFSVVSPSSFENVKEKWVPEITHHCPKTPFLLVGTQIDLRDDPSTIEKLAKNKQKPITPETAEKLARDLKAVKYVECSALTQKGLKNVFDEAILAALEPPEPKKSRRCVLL
The target is the same in assay [2]. Put plainly: wildtype Cdc42 GTP-binding inhibitors, dose response, biochemical, multiplex bead flow cytometry, Bodipy-FL-GTP (AID 1334). Particulars: bead-based flow cytometry, Bodipy-FL-GTP binding to GST-Cdc42; at 100 µM (top of the series) unless noted.
In assay [3] the target is GTPase HRas (Homo sapiens) (UniProt P01112). Description: inhibitors of GTP binding to wildtype Ras, dose response, biochemical, multiplex bead flow cytometry (AID 1335;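 active = fitted half-maximal concentration within 10 nM to 100 µM, steepness 0.5 to 2, significant signal drop, low assay interference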). The note with it: bead-based flow cytometry, Bodipy-GTP binding to GST-Ras; at 100 µM (top of the series) unless noted.
Chain of GTPase HRas (Homo sapiens) (P01112 whole entry, looked up): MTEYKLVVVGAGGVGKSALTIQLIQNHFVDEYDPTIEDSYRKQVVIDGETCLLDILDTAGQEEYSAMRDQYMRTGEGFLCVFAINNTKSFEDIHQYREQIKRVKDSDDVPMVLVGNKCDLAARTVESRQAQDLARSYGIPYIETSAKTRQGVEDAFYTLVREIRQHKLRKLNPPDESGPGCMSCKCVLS
The test system of assay [4] is Ras-related protein Rab-7a (dog), GTP binding. Put plainly: Rab7 GTP binding inhibitors, potency, dose response, biochemical, wildtype, multiplex bead flow cytometry (AID 1336; call rule not given here).
Assay [5] has as its target Ras-related C3 botulinum toxin substrate 1 (Homo sapiens) (UniProt P63000). Description: wildtype Rac1 GTP binding inhibitors, dose response, biochemical, multiplex bead flow cytometry (AID 1340;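 active = dose curve with midpoint inside tested range, moderate steepness, plateau gap beyond fit error, low compound glow and bead-link interference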). Particulars: GST-Rac1 beads, Bodipy-FL-GTP binding; at 100 µM (top of the series) unless noted.
For assay [6], the target named is GTPase HRas (Homo sapiens) (UniProt P01112). Description: activated Ras mutant GTP binding inhibitors, dose response, biochemical, multiplex bead flow cytometry (AID 1341;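 active = dose-response curve with midpoint inside the tested range, moderate steepness, significant amplitude and little compound fluorescence or bead-attachment interference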;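 note: GST-tagged constitutively activated Ras mutant immobilized on beads and multiplexed with other GTPases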).

For part of these data: Results with a measured potency or affinity are listed apart. Calls of active or inactive are those of the source.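 Rule for the calls, unless noted: active = fitted half-maximal concentration within the tested range, moderate curve steepness, significant signal drop, and little compound fluorescence or bead-linkage interference; inactive = the rest.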

With `Cc1ccc(S(=O)(=O)N2CC3(C)CN(S(=O)(=O)c4ccc(C)cc4)CC(C)(C2)C3O)cc1` (stereo not given), the outcome in assay [1], in assay [4] and in assay [6] was inactive. The compound also showed a fluorescence, percent of control (lower = inhibition) in assay [2] of 50%. Besides, in assay [3], the GTP binding, percent of control came out at 61.9%. In assay [5], this compound displayed a GTP binding signal, raw median fluorescence (lower = inhibition) (MCF (arbitrary fluorescence units)) of 204.

As for `COc1ccc(CN2CCN(CCc3ccccc3)C(CCO)C2)c(O)c1` (stereo not given), the call in assay [1], in assay [4] and in assay [6] was inactive. The same compound yielded a fluorescence, percent of control (lower = inhibition) in assay [2] of 40.6%. The GTP binding, percent of control in assay [3] stood at 82.3%. In addition, the GTP binding signal, raw median fluorescence (lower = inhibition) (MCF (arbitrary fluorescence units)) in assay [5] was 265.

For the compound `COc1ccc(-c2cc(=O)c(C(=O)c3ccc(C)cc3)n[nH]2)cc1`, the call in assay [1], in assay [4] and in assay [6] was inactive. In assay [2], this compound gave a fluorescence, percent of control (lower = inhibition) of 35.8%. In assay [3], this compound had a GTP binding, percent of control of 80.8%. This compound gave a GTP binding signal, raw median fluorescence (lower = inhibition) (MCF (arbitrary fluorescence units)) in assay [5] of 317.

With `COc1cccc(C2CC(c3ccccc3)Nc3ncnn32)c1` (stereo not given), the compound was classed as inactive in assay [1], in assay [4] and in assay [6]. The compound further displayed a fluorescence, percent of control (lower = inhibition) in assay [2] of 38.6%. This compound also came in with a GTP binding, percent of control in assay [3] of 80.1%. Besides, the GTP binding signal, raw median fluorescence (lower = inhibition) (MCF (arbitrary fluorescence units)) in assay [5] amounted to 242.

Consider `Cn1nnc(NC(=S)NC(=O)c2ccc(-c3ccc(Br)cc3)o2)n1`, for which the result in assay [1], in assay [4] and in assay [6] was inactive. The compound further returned a fluorescence, percent of control (lower = inhibition) in assay [2] of 30.7%. Also, in assay [3], the GTP binding, percent of control came out at 75.4%. This compound also gave a GTP binding signal, raw median fluorescence (lower = inhibition) (MCF (arbitrary fluorescence units)) in assay [5] of 132.

In the case of `COc1cc(NC(=O)c2cccs2)c(OC)cc1NC(=O)CCC(=O)Nc1cccc2ncccc12`, the compound was called inactive in assay [1], in assay [4] and in assay [6]. This compound came in with a fluorescence, percent of control (lower = inhibition) in assay [2] of 32.3%. In addition, in assay [3], the GTP binding, percent of control was determined as 72.4%. This compound showed a GTP binding signal, raw median fluorescence (lower = inhibition) (MCF (arbitrary fluorescence units)) in assay [5] of 144.

Consider `Nc1c(S(=O)(=O)c2cccs2)c2nc3ccccc3nc2n1/N=C/c1cccc(O)c1`, for which the outcome in assay [1], in assay [4] and in assay [6] was inactive. The fluorescence, percent of control (lower = inhibition) in assay [2] is 30.6%. In addition, the GTP binding, percent of control in assay [3] was 77.3%. The compound further gave a GTP binding signal, raw median fluorescence (lower = inhibition) (MCF (arbitrary fluorescence units)) in assay [5] of 101.

Turning to `O=C1/C(=C\c2ccc(-c3ccccc3Cl)o2)SC(=S)N1CC1CCCO1` (stereo not given), the outcome in assay [1], in assay [4] and in assay [6] was inactive. In addition, the fluorescence, percent of control (lower = inhibition) in assay [2] is 29.8%. Further, the GTP binding, percent of control in assay [3] turned out to be 35.9%. The GTP binding signal, raw median fluorescence (lower = inhibition) (MCF (arbitrary fluorescence units)) in assay [5] turned out to be 116.

On to `O=C(CSc1ccc2nnc(-c3cccs3)n2n1)N1CCCC1`, for which the call in assay [1], in assay [4] and in assay [6] was inactive. For the same compound, the fluorescence, percent of control (lower = inhibition) in assay [2] turned out to be 33%. The compound also came in with a GTP binding, percent of control in assay [3] of 74.6%. This compound also yielded a GTP binding signal, raw median fluorescence (lower = inhibition) (MCF (arbitrary fluorescence units)) in assay [5] of 178.

Turning to `COc1c(C)cccc1C(=O)NC(=S)Nc1ccc2c(c1)Cc1ccccc1-2`, the outcome in assay [1], in assay [4] and in assay [6] was inactive. Moreover, the fluorescence, percent of control (lower = inhibition) in assay [2] is 73.4%. The compound further came in with a GTP binding, percent of control in assay [3] of 151%. This compound showed a GTP binding signal, raw median fluorescence (lower = inhibition) (MCF (arbitrary fluorescence units)) in assay [5] of 144.

As for `COc1cccc(NC(=O)CSc2nc3c([nH]c4ccccc43)c(=O)n2C)c1`, the outcome in assay [1], in assay [4] and in assay [6] was inactive. The fluorescence, percent of control (lower = inhibition) in assay [2] is 42.8%. In assay [3], the GTP binding, percent of control was 92.1%. Further, the GTP binding signal, raw median fluorescence (lower = inhibition) (MCF (arbitrary fluorescence units)) in assay [5] stood at 293.

Take `Cc1cc(N/N=C/c2ccc(O)cc2O)nc(-c2ccccc2O)n1`: the call in assay [1], in assay [4] and in assay [6] was inactive. In addition, the fluorescence, percent of control (lower = inhibition) in assay [2] amounted to 40.3%. The same compound showed a GTP binding, percent of control in assay [3] of 48.8%. In addition, the GTP binding signal, raw median fluorescence (lower = inhibition) (MCF (arbitrary fluorescence units)) in assay [5] was 143.

With `COc1ccc2c3c(cccc13)C(=O)N(O)C2=O`, the compound was called inactive in assay [1], in assay [4] and in assay [6]. The compound further displayed a fluorescence, percent of control (lower = inhibition) in assay [2] of 30.1%. Moreover, the GTP binding, percent of control in assay [3] is 69.8%. This compound also gave a GTP binding signal, raw median fluorescence (lower = inhibition) (MCF (arbitrary fluorescence units)) in assay [5] of 145.

For the compound `COc1cc(/C=C2\SC(c3ccccc3)=NC2=O)cc(Cl)c1O`, the compound was called inactive in assay [1], in assay [4] and in assay [6]. In addition, in assay [2], the fluorescence, percent of control (lower = inhibition) came to 26.3%. The compound further came in with a GTP binding, percent of control in assay [3] of 71%. Also, the GTP binding signal, raw median fluorescence (lower = inhibition) (MCF (arbitrary fluorescence units)) in assay [5] was 190.

`Cc1nnc2ccc(-c3cccc(NC(=O)c4ccco4)c3)nn12`: the call in assay [1], in assay [4] and in assay [6] was inactive. Further, the fluorescence, percent of control (lower = inhibition) in assay [2] amounted to 28.7%. The same compound returned a GTP binding, percent of control in assay [3] of 59.2%. The compound further gave a GTP binding signal, raw median fluorescence (lower = inhibition) (MCF (arbitrary fluorescence units)) in assay [5] of 131.

For the origin of these results see PubChem BioAssay.
